Source: the supplement of paper PMC10670038
Structures can show the parent of a compound that is named as a salt. ± gives the standard deviation of the averaged measurements. The full ranking holds about 2,000 compounds; the median of “relative cell viability vs DMSO, compound alone” is about 1.1, and the lowest 2% start at about 0.29. What follows is part of a selection rich in the lowest values, with near analogues and random picks from the rest.

These molecules were tested on TE10 (assay: relative cell viability vs DMSO, compound alone (fraction); TE10 is an esophageal squamous carcinoma line; higher = less cytotoxic). Conditions: 2 µM; 48 h.
Procedure: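 TE10 ESCC cells (1,000/well, 384-well plates) were treated with Selleck bioactive library compounds at 2 uM alone for 48 h. Viability was read by CellTiter-Glo and expressed relative to DMSO wells. Two technical replicates (A, B).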

Going from CC[C@@H](C)Nc1cc(C(=O)N[C@H]2C[C@H]3CC[C@@H](C2)N3c2ccc(C(=O)C3CC3)cn2)c(C)cc1C(N)=O to Cc1c(F)cc(C(=O)NC2CC2)cc1-c1ccc(C(=O)NCC(C)(C)C)cn1, the relative cell viability rises from 0.449 ± 0.023 to 0.959 ± 0.18.

Going from O=C(O)c1cc(/N=N/c2ccc(S(=O)(=O)Nc3ccccn3)cc2)ccc1O [Sulfasalazine] to CCc1nc(-c2cccc(C)c2)c(-c2ccnc(NC(=O)c3ccccc3)c2)s1, the relative cell viability rises from 1.04 ± 0.026 to 1.0779 ± 0.0008.

Cc1ccc([N+](=O)[O-])cc1S(=O)(=O)N(C)/N=C/c1cnc2ccc(Br)cn12 and Cc1ccc(S(=O)(=O)c2ccc([N+](=O)[O-])o2)cc1 are within error of each other in relative cell viability: 0.287 ± 0.012 for the first, 0.286 ± 0.0092 for the second.

COc1cc(C(C)=O)ccc1O [Apocynin] and CNC[C@@H](O)c1ccc(O)c(O)c1 [L-Adrenaline] are within error of each other in relative cell viability: 1.07 ± 0.059 for the first, 1.06 ± 0.028 for the second.

First: CCCCOc1c(C(=O)c2c(F)cc(C)cc2F)c[nH]c2nncc1-2
Second: COCC[n+]1c2c(n(Cc3cnccn3)c1C)C(=O)c1ccccc1C2=O [YM155 (Sepantronium Bromide)]
The relative cell viability of the first is higher: 0.904 ± 0.014 for the first, 0.0556 ± 0.0047 for the second.

CCOC(=O)CCNc1cc(N2CCc3ccccc3CC2)nc(-c2ccccn2)n1 and CC(C)(OCc1nn(Cc2ccccc2)c2ccccc12)C(=O)O [Bindarit] are within error of each other in relative cell viability: 0.957 ± 0.1 for the first, 1.1 ± 0.053 for the second.

CC1(C)S[C@@H]2[C@H](NC(=O)[C@H](NC(=O)N3CCNC3=O)c3ccccc3)C(=O)N2[C@H]1C(=O)O [Azlocillin sodium salt] and Cc1nc(=O)c2cc(CN(C)c3ccc(C(=O)N[C@@H](CCC(=O)O)C(=O)O)s3)ccc2[nH]1 [Raltitrexed] are within error of each other in relative cell viability: 1.09 ± 0.026 for the first, 1.07 ± 0.086 for the second.

Compared with C=C[C@]1(C)C[C@@H](OC(=O)CS[C@@H]2C[C@H]3CC[C@@H](C2)N3C)[C@]2(C)[C@H](C)CC[C@]3(CCC(=O)[C@H]32)[C@@H](C)[C@@H]1O [Retapamulin], CCC[C@@H]1C[C@@H](C(=O)N[C@@H]([C@H]2O[C@H](SC)[C@H](O)[C@@H](O)[C@H]2O)[C@@H](C)O)N(C)C1 [Lincomycin HCl] is lower in relative cell viability: 1.29 ± 0.028 for the first, 1.12 ± 0.073 for the second.

CCC(=O)Nc1cccc(Oc2nc(Nc3ccc(N4CCN(C)CC4)cc3OC)ncc2Cl)c1 and CNC(=O)CN1CCC(Oc2cc3c(Nc4cccc(Cl)c4F)ncnc3cc2OC)CC1 [AZD8931 (Sapitinib)] are within error of each other in relative cell viability: 1.16 ± 0.059 for the first, 1.21 ± 0.015 for the second.

First: Clc1ccc(Nc2nnc(Cc3ccncc3)c3ccccc23)cc1 [Vatalanib (PTK787) 2HCl]
Second: Nc1nc(CC(=O)Nc2ccc(CCNC[C@H](O)c3ccccc3)cc2)cs1 [Mirabegron]
The relative cell viability of the first is higher: 1.16 ± 0.022 for the first, 0.954 ± 0.11 for the second.

First: CN(C)Cc1ccc(S(=O)(=O)n2ccc(/C=C/C(=O)NO)c2)cc1 [Resminostat]
Second: Cc1[nH]c2ccccc2c1CCNCc1ccc(/C=C/C(=O)NO)cc1 [Panobinostat (LBH589)]
The relative cell viability of the first is higher: 0.908 ± 0.028 for the first, 0.0672 ± 0.00084 for the second.

Cc1[nH]c2ccccc2c1CCNC(=O)c1cccs1 and Cc1c(Nc2ncccc2C(=O)O)cccc1C(F)(F)F [Flunixin Meglumin] are within error of each other in relative cell viability: 1.08 ± 0.069 for the first, 0.994 ± 0.028 for the second.

First: COc1ccc(-c2coc3cc(O)ccc3c2=O)cc1 [Formononetin]
Second: O=C(O)c1ccc(C=C2SC(=S)N(c3cccc(C(F)(F)F)c3)C2=O)cc1
The relative cell viability of the first is lower: 0.901 ± 0.044 for the first, 1.04 ± 0.026 for the second.

O=C(CCCN1CC=C(n2c(=O)[nH]c3ccccc32)CC1)c1ccc(F)cc1 [Droperidol] and COc1cc2c(cc1OC)CN(CCc1ccc(NC(=O)c3cccc4c(=O)c5cccc(OC)c5[nH]c34)cc1)CC2 are within error of each other in relative cell viability: 1.08 ± 0.044 for the first, 1.03 ± 0.056 for the second.

Compared with NC(=O)N/N=C/c1ccc([N+](=O)[O-])o1 [Nitrofural], Cc1c(C(N)=O)cc([N+](=O)[O-])cc1[N+](=O)[O-] [Dinitolmide] is higher in relative cell viability: 1.02 ± 0.057 for the first, 1.0978 ± 0.00018 for the second.

Compared with COc1ccc(/C=C/C(=O)C2(C(=O)/C=C/c3ccc(OC)c(OC)c3)CCCCC2)cc1OC, NC(=O)c1cccc(-c2cccc(OC(=O)NC3CCCCC3)c2)c1 is higher in relative cell viability: 0.726 ± 0.088 for the first, 1.17 ± 0.024 for the second.

CNCCc1ccccn1 [Betahistine 2HCl] and CC(C)c1cnn2c(NCc3ccccc3)cc(NCCCCCCN)nc12 are within error of each other in relative cell viability: 0.903 ± 0.18 for the first, 1.08 ± 0.063 for the second.

COC1=CC(=O)C[C@@H](C)[C@]12Oc1c(Cl)c(OC)cc(OC)c1C2=O [Griseofulvin] and CC1=NN(c2ccc(C(=O)O)cc2)C(=O)C1=Cc1ccc(-c2cc(C)c(C)cc2[N+](=O)[O-])o1 are within error of each other in relative cell viability: 1.12 ± 0.06 for the first, 1.04 ± 0.022 for the second.

O[C@@H](COc1cccc2ncccc12)CN1CCN(C2c3ccccc3[C@@H]3[C@H](c4ccccc42)C3(F)F)CC1 (stereo partly specified) and Cc1ccccc1C(C(=O)NC1CCCCC1)N(C(=O)Cn1ccnc1C)c1cccc(F)c1 (stereo unspecified) are within error of each other in relative cell viability: 1.14 ± 0.082 for the first, 0.989 ± 0.22 for the second.

Going from CCn1c(N)c(C(=O)NC)c(=O)c2ccc(C#CC(C)(O)COC)nc21 (stereo unspecified) to CN(Cc1cnc2nc(N)nc(N)c2n1)c1ccc(C(=O)N[C@@H](CCC(=O)O)C(=O)O)cc1 [Methotrexate], the relative cell viability falls from 0.979 ± 0.17 to 0.143 ± 0.0081.

First: C#CCC(Cc1cnc2nc(N)nc(N)c2n1)c1ccc(C(=O)N[C@@H](CCC(=O)O)C(=O)O)cc1 (stereo partly specified) [Pralatrexate]
Second: Nc1c(CC(=O)O)cccc1C(=O)c1ccc(Br)cc1 [Bromfenac Sodium]
The relative cell viability of the first is lower: 0.1336 ± 0.00088 for the first, 1.09 ± 0.046 for the second.

Compared with CCCCCCCCCCCCCCCC[N+](C)(C)C [Cetrimonium Bromide (CTAB)], CN(C)c1ccc(C(=C2C=CC(=[N+](C)C)C=C2)c2ccc(N(C)C)cc2)cc1 [Crystal Violet] is lower in relative cell viability: 1.05 ± 0.039 for the first, 0.278 ± 0.006 for the second.

First: CC#CC(=O)Nc1ccc2ncnc(Nc3cccc(Br)c3)c2c1
Second: CN(C)C(=O)c1cc2cnc(Nc3ccc(N4CCNCC4)cn3)nc2n1C1CCCC1
The relative cell viability of the first is lower: 0.773 ± 0.043 for the first, 1.147 ± 0.008 for the second.
